Compound activity deposited in PubChem by National Center for Advancing Translational Sciences (NCATS).
HCMV inh: inhibitors of human cytomegalovirus | HFF cells, HCMV-luciferase reporter, 72 h; hits give low values | activity change, negative = inhibition, % at 57.5 µM | actives 4.5% (n = 410,000); in the data active means activity change below about -60%; inconclusive means no clear call, values can overlap the other calls; inactive means above about -39%
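Screen run at 2 compound doses on HFFs infected with reporter HCMV, MOI 1 PFU/cell. Luciferase activity from cell lysates at 72 h post infection gave inhibition relative to buffer-only and Salinomycin wells.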
MARV entry inh: Marburg virus entry inhibition; Marburg virus pseudotyped entry inhibition, cell reporter; Potency, µM (titrated, usually from 37.8 µM), for the others: at the highest dose activity change, negative = inhibition, most hits filed as inhibitors; actives 1.8% (n = 300,000); calls by dose curve; tested in HEK293 cells; further: potency means the concentration at half of the fitted maximal effect
FMDV antiviral: blocks foot and mouth disease virus. Potency, µM (doses to about 57.9 µM), without a hit: at the top dose activity change, negative = inhibition, actives largely listed as inhibitors. AID 1159524. actives 1.2% (n = 410,000). FMDV antiviral cell-based qHTS; calls by dose curve; tested in HEK293T cells; further: read-out not given here; potency means the concentration at half of the fitted maximal effect; nearly all actives have a fitted effect of over 45% in size
LASV entry inh: blocks Lassa virus binding to or entry into cells. Lassa virus pseudotype entry inhibition, cell reporter. Potency, µM (series often up to 37.9 µM), for the others: at the top dose activity change, negative = inhibition, actives largely listed as inhibitors. actives 1.2% (n = 300,000). AID 540256; calls by dose curve; tested in HEK293 cells; further: potency means the concentration at half of the fitted maximal effect; nearly all actives have a fitted effect of over 50% in size
Active calls of the source: *; u = inconclusive; x = no result given; [ ] = dose if it differs, or a comment. A selection: hits, their analogues and other compounds. The true share with any hit is near 6.2%. On the % scale 0 is the no-effect control and ±100 the full control effect.

SMILES	HCMV inh	MARV entry inh	FMDV antiviral	LASV entry inh
CCN1CCN(C(c2ccccc2)c2sc3nc(-c4ccco4)nn3c2O)CC1 (configuration not stated)	18	x	-21%	20%[46.1 µM]
COc1ccc(Cl)cc1NC(=O)c1cccc(-n2cnnn2)c1	-63*	-15%	-22%	-4%
CCc1cccc(C)c1NC(=O)C(CC)Sc1nncn2c1cc1occc12 (configuration not stated)	u	x	0%	-5%[46.1 µM]
COc1ccc(CCNc2cc(C)nc3c(-c4ccccc4)cnn23)cc1OC	-68*	9.2µM*	6%	8.9µM*
O=C(CCCN1C(=O)/C(=C/c2cccs2)SC1=S)Nc1cccnc1	-98*	u	-9%	u
O=C(NCc1ccc2[nH]c3c(c2c1)CCCC3)c1ccc(S(=O)(=O)N2CCOCC2)cc1	-4	-3%	-5%	u
CCN(c1ccccc1)S(=O)(=O)c1cc(C(=O)Nc2cccc(Cl)c2)ccc1F	-95*	u	20µM*	13µM*
c1cn(-c2ncnc3ccc(-c4ccoc4)cc23)cn1	x	x	28µM*	x
COc1ccc(CNC(=O)C2=CC(c3ccc(OC)c(OC)c3)=NS(=O)(=O)N2C)cc1	-19	u	-20%	-6%[46.1 µM]
C[C@@H](CO)NC(=O)c1[nH]cnc1C(=O)Nc1ccccc1	5	x	x	x
C=CC[C@@H]1C=C[C@H](ON=C(C)CCN2CCCc3nc(C)c(C)cc32)[C@H](CO)O1	x	23%[14.2 µM]	x	x
COc1ccc2c(c1)C(=O)C(=O)N2CCS(=O)(=O)c1ccccc1	u	x	-1%	x
COc1ccccc1C(=O)NNC1=C(C(=O)C(F)(F)F)CCC1	-100*	u	x	u
Cc1ccc(C)c(N2CCN(C(=O)CCCOc3cc(=O)n(C)c4ccccc34)CC2)c1	56	u	25µM*	u
Cc1csc(NC(=O)c2cc3c(s2)CCCC3)n1	24	x	-63%	x
Nc1ccc(-c2cc3ccccc3oc2=O)cc1	u	u	1.1µM*	0.71µM*
O=C(COc1ccccc1Cl)Nc1ccc(N2CCN(C(=O)c3ccccc3)CC2)cc1	-34	x	22µM*	x
C=CCNc1nc(-c2cc3ccccc3o2)cs1	-7	u	-62%	7.9µM*
CCOc1ccc(NC(=O)c2c(Nc3ccc(OC)cc3OC)sc(C(=O)c3ccc(Cl)cc3)c2N)cc1	-9	x	-9%	-5%[46.1 µM]
O=C1ON=C(c2ccccc2)/C1=C/c1ccc(OS(=O)(=O)c2ccccc2)cc1	-32	9%	32µM*	12%
Cc1ccc(CNC(=O)CSc2nc3ccccc3nc2Cc2ccc(C)cc2)cc1	7	x	-11%	27%[46.1 µM]
Cc1ccccc1Nc1c(-c2cccs2)nc2cccc(C)n12	6	2%[46.1 µM]	-29%	17%[46.1 µM]
COc1ccccc1Cn1cc(C(=O)c2ccc(C)cc2)c(=O)c2cc(F)cc(F)c21	10	-15%[46.1 µM]	2%	11%[46.1 µM]
C/C(=N\NC(N)=S)C1(C)CCCCC1	-61*	-31%	-4%	-37%
CCOC(=O)N1CCN(S(=O)(=O)c2ccc(C(=O)NNc3nc4c(C)cccc4s3)cc2)CC1	-103*	u	u	u
SMILES	HCMV inh	MARV entry inh	FMDV antiviral	LASV entry inh
O=S(=O)(Nc1cc(Sc2cccc3cccnc23)c(O)c2ccccc12)c1ccccc1	-100*	u	x	18µM*
Cc1ccc(Cl)cc1N(C)C(=O)Cn1ncc2c([nH]c3ccccc32)c1=O	-69*	x	-4%	x
CCCCNC(=O)N[C@H]1CC[C@@]23CCCN2C(=O)CCC[C@H]3C1Cc1ccccc1 (some centres not stated)	-6	x	x	x
COc1ccc(CCNC(=O)c2ccc(N(C)S(=O)(=O)c3ccc(C)cc3)cc2)cc1	-11	-22%[46.1 µM]	u	u
Cn1cnc(S(=O)(=O)N2CCC(C(=O)Nc3ccc(C#N)cc3)CC2)c1	12	x	-13%	10%[46.1 µM]
O=C(CCN1C(=O)C2CC=CCC2C1=O)N1CCN(C2=NCCCC2)CC1 (configuration not stated)	x	21%	x	x
O=c1nccc(N/N=C/c2ccccc2O)[nH]1	-91*	5.6µM*	7%	u
O=C(C1CCCN(S(=O)(=O)c2cccs2)C1)N1CCN(c2ccccc2F)CC1 (configuration not stated)	-22	-21%[46.1 µM]	-15%	-14%[46.1 µM]
